Source: PubChem BioAssay (NCATS)
Results filed as inconclusive are left out. Calls of active or inactive are those of the source. Unless noted, calls follow the shape of the dose curve; as a rule, active = well fitted curve in the direction sought with a large enough effect; inconclusive = small, poorly fitted or top-dose-only effect, or another doubt; inactive = no such curve, though single readings can be large; an effect the other way counts as inactive or inconclusive.

Key:
[1] = qHTS for differential inhibitors of proliferation of Plasmodium falciparum line 7G8 (AID 1815);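 also: parasite growth measured after three days of incubation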
[2] = qHTS for differential inhibitors of proliferation of Plasmodium falciparum line GB4 (AID 1816); settings: Potency: Plasmodium falciparum GB4 proliferation inhibition;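 also: parasite growth measured after 72 h incubation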
[3] = qHTS for differential inhibitors of proliferation of Plasmodium falciparum line 3D7 (AID 1876);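 also: parasite growth measured after three days of culture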
[4] = qHTS for differential inhibitors of proliferation of Plasmodium falciparum line D10 (AID 1877);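 also: parasites grown with compound for 72 h before DNA staining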
[5] = qHTS for differential inhibitors of proliferation of Plasmodium falciparum line Dd2 (AID 1882); settings: Potency: Plasmodium falciparum Dd2 proliferation inhibition;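 also: series mostly up to about 29 µM; compound exposure of 72 h on infected erythrocytes; nearly all actives have a fitted effect of over 65% in size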
Method in brief: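 SYBR Green I DNA fluorescence read-out, ex 485/em 535 nm. Signals were normalized to 0.29 uM artemisinin and DMSO wells, then corrected using vehicle-only plates flanking each stack. Parasite growth ran 72 h in erythrocytes before lysis.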

[6] = qHTS for differential inhibitors of proliferation of Plasmodium falciparum line W2 (AID 1883); settings: Potency: Plasmodium falciparum W2 proliferation inhibition;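 also: parasites grown with compound for 72 h before lysis and staining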
[7] = qHTS for differential inhibitors of proliferation of Plasmodium falciparum line HB3 (AID 1886); settings: Potency: Plasmodium falciparum HB3 proliferation inhibition;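 also: parasites grown with compound for 72 h before SYBR Green readout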
[8] = qHTS Assay for Modulators of Human Peripheral Myelin Protein 22 (PMP22) Expression/Activity (AID 1967; active = well fitted curve in the direction sought with a large enough effect in the signal ratio; the % refers to the signal ratio)
Method in brief: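 Luminescence ratio of Pmp22 promoter-driven green luciferase to EF-alpha-driven red luciferase, in engineered mouse MSC80 Schwann cells, served as read-out. Compounds were incubated 24h; untreated cells defined 0% Activity; curves were classified by r2, magnitude and activity.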

[9] = target: Ferritin light chain (Equus caballus) (UniProt P02791); assay: qHTS Validation Assay for Identification of Novel General Anesthetics (AID 2323); also: series mostly up to about 77 µM
Sequence of Ferritin light chain (Equus caballus) (P02791 2-175 limits assumed): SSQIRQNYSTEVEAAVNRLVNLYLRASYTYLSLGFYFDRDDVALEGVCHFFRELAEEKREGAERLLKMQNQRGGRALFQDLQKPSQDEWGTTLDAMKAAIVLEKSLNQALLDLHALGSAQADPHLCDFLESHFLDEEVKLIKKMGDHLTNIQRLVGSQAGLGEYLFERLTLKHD
Method in brief: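 Fluorescence at 535 nm (excitation 380 nm) reported loss of 1-AMA binding to horse-spleen apoferritin (10 uM) in PBS with 50% saturated 1-aminoanthracene, after 10 min room-temperature incubation with compound; values from Hill fits of normalized response.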

[10] = target: ATP-dependent DNA helicase Q1 (Homo sapiens) (UniProt P46063); assay: qHTS Validation Assay for Inhibitors of RecQ-Like Dna Helicase 1 (RECQ1) (AID 2353)
Sequence of ATP-dependent DNA helicase Q1 (Homo sapiens) (P46063 whole entry, looked up): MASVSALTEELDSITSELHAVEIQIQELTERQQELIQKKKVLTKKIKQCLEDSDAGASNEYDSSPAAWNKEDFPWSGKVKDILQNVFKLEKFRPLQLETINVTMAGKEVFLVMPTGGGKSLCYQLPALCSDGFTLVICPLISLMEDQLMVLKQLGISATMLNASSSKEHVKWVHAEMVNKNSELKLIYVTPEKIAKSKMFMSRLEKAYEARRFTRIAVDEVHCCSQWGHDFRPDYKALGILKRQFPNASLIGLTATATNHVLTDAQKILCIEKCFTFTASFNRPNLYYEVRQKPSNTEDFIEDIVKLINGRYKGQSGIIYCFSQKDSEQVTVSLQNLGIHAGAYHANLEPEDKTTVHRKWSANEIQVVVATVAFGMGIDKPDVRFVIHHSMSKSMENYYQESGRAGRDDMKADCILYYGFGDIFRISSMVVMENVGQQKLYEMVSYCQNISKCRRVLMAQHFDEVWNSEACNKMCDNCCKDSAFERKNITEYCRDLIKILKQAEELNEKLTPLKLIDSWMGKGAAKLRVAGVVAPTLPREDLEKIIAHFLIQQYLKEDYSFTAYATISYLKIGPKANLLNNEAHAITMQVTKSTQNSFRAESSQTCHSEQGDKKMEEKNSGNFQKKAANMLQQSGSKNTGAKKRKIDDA
Method in brief: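 50 nM RECQ1T1 preincubated 15 min with compound in Tris pH 8.0 buffer with MgCl2, DTT, Tween-20 and 2.5 ug/ml poly(dI-dC); started with 200 nM TAMRA/BHQ-2 forked duplex and 2 mM ATP. Unwinding read as fluorescence (525/598 nm), two reads 2 h apart.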

[11] = target: RecQ-like DNA helicase BLM (Homo sapiens) (UniProt P54132); assay: qHTS Validation Assay for Inhibitors of Bloom's syndrome helicase (BLM) (AID 2364)
Sequence of RecQ-like DNA helicase BLM (Homo sapiens) (P54132 whole entry, looked up): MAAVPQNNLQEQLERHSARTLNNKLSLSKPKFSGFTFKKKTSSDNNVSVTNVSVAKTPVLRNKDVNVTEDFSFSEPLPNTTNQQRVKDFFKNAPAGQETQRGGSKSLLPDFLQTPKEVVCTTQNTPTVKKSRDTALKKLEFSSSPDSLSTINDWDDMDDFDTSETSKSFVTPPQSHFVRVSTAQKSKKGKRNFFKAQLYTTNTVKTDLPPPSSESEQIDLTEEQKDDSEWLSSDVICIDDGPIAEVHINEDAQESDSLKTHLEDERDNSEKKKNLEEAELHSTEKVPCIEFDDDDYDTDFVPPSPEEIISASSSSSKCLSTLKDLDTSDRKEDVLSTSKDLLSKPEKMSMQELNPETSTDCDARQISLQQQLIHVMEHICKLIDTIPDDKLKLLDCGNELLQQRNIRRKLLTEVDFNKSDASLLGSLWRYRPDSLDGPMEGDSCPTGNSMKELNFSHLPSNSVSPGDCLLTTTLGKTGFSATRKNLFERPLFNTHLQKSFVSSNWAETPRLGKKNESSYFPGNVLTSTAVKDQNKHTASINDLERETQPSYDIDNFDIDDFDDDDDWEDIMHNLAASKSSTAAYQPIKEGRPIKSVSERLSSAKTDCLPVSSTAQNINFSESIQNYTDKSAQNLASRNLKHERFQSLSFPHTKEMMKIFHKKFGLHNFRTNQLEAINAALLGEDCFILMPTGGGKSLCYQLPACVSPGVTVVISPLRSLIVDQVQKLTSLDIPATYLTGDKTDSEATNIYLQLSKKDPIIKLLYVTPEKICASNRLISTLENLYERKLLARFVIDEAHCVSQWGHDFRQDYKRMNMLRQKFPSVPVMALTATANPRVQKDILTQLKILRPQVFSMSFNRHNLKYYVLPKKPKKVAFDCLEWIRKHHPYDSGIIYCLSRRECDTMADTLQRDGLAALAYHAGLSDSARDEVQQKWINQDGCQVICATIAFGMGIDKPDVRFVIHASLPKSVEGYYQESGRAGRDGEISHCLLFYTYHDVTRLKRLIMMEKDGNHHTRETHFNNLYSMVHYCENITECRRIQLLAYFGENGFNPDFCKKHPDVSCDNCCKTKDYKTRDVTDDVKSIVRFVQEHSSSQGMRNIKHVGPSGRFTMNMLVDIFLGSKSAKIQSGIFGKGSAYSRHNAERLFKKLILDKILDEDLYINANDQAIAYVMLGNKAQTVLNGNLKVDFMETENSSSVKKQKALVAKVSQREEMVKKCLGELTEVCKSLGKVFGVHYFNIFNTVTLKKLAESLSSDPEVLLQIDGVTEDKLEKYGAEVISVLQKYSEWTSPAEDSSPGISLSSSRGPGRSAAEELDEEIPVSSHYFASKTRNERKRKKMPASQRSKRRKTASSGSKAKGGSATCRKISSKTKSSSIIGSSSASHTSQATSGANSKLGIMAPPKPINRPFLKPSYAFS
Method in brief: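 BLM 50 nM in 25 mM Tris-HCl pH 8.0, 5 mM NaCl, 2 mM MgCl2, 1 mM DTT, 0.01% Tween-20, 2.5 ug/ml poly(dI-dC); 15 min cpd preinc, RT. Start: 200 nM forked DNA + 2 mM ATP (final). TAMRA read, 2 reads 2 h apart.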

[12] = Validation screen for small molecules that induce DNA re-replication in MCF 10A normal breast cells (AID 463097); also: nearly all actives have a fitted effect of over 60% in size
Method in brief: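 Image-based qHTS: normal breast cells are incubated with compound for 48 hr, stained with Hoechst, and scanned for total nuclear fluorescence. Compounds raising the fraction of nuclei with elevated DNA content count as re-replication inducers.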

[13] = Quantitative high throughput screen for delayed death inhibitors of the malarial parasite plastid, 96 hour incubation (AID 488745); also: series mostly up to about 29 µM; nearly all actives have a fitted effect of over 70% in size
Method in brief: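 P. falciparum carrying an integrated firefly luciferase reporter, grown in erythrocytes (2% hematocrit, 0.1% parasitemia final) in RPMI 1640/0.5% Albumax, was exposed to compound for 96 h (two generations) at 37 C, 5% CO2. Luminescence decrease indicated growth inhibition.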

[14] = Quantitative high throughput screen for delayed death inhibitors of the malarial parasite plastid, 48 hour incubation (AID 488752); also: nearly all actives have a fitted effect of over 65% in size
Method in brief: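 Erythrocytes infected with P. falciparum carrying an integrated firefly luciferase reporter (2% hematocrit, 0.1% parasitemia final) were exposed to compounds in RPMI 1640/0.5% Albumax for 48 h at 37 C, 5% CO2. Growth inhibition was scored as reduced luminescence.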

[15] = target: M-phase phosphoprotein 8 (Homo sapiens) (UniProt Q99549); assay: qHTS Validation Assay for Inhibitors for MPP8 Chromodomain Interactions with Methylated Histone Tails (AID 488949);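 also: 50 nM MPP8 with 50 nM peptide preformed then compounds added for 30 min; AlphaScreen signal from MPP8 chromodomain bound to biotinylated H3K9me3 peptide; top concentration of the series differs between compounds; nearly all actives have a fitted effect of over 55% in size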
Sequence of M-phase phosphoprotein 8 (Homo sapiens) (Q99549 whole entry, looked up): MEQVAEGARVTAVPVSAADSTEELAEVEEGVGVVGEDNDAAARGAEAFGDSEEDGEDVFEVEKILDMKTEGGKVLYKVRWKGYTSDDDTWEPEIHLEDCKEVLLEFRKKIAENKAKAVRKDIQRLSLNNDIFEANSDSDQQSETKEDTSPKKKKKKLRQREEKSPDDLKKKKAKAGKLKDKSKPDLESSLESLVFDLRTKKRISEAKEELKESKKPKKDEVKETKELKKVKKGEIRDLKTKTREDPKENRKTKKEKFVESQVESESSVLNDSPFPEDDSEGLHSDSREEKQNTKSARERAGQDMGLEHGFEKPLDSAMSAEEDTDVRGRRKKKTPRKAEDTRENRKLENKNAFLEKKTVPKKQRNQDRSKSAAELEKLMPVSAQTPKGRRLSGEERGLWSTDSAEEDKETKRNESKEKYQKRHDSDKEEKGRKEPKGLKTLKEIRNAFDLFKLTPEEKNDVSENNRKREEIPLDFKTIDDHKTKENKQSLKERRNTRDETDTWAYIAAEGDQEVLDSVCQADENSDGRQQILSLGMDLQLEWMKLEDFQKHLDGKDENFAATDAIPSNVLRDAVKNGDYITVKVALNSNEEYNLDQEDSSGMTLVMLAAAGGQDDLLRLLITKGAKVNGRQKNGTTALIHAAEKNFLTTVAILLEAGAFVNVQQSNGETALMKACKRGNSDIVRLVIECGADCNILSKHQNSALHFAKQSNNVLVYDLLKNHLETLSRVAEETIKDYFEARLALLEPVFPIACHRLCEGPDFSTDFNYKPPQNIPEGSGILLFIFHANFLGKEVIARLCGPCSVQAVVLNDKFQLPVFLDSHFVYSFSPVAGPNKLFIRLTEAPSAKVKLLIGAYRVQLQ
Method in brief: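 50 nM MPP8 + 50 nM b-H3K9me3 peptide, PBS pH 7.4/0.01% Tween-20, 30 min RT; + cpd 30 min RT; + AlphaScreen donor/Ni-chelate acceptor beads 10 ug/mL final, 30 min dark; luminescence read.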

[16] = target: Transient receptor potential cation channel subfamily V member 1 (Homo sapiens) (UniProt Q8NER1); assay: HTS Assay for Compounds that Act as Enhancers of the Vanilloid Receptor 1 (AID 488979)
Method in brief: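 TRPV1-expressing cells loaded with Fluo-8 calcium dye; compounds added and calcium influx read kinetically for 3 min (agonist phase), then capsaicin at EC20 added and read 2 min more for enhancement. Fluorescence ex 480/em 520 nm.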

[17] = target: Thyrotropin receptor (Homo sapiens) (UniProt P16473); assay: qHTS Assay for Antagonists of the Thyroid Stimulating Hormone Receptor (AID 488980); also: series mostly up to about 58 µM
Method in brief: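 Readout is cAMP by HTRF competition between cellular cAMP and cAMP-d2 for a cryptate-labelled antibody. Antagonism was assessed in TSHR-transfected HEK293 cells stimulated with 4 nM TSH (EC80, final) in the presence of RO 20-1724.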

[18] = target: Galactokinase (Homo sapiens) (UniProt P51570); assay: qHTS Validation Assay for Inhibitors of Human Galactokinase (GALK) (AID 493189)
Sequence of Galactokinase (Homo sapiens) (P51570 whole entry, looked up): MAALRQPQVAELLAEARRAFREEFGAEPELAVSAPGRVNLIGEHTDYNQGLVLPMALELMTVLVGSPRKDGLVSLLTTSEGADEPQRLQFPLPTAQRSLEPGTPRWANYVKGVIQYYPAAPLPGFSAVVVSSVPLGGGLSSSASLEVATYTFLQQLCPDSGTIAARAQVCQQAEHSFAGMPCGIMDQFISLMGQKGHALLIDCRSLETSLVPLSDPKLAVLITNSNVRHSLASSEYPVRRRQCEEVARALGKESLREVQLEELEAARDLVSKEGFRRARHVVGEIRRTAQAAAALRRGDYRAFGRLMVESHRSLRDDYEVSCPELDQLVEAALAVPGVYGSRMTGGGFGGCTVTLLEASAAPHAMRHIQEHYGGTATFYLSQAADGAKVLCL
Method in brief: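 5 nM GALK / 100 uM galactose / 35 uM ATP, 20 mM HEPES pH8.0, 5 mM MgCl2, 60 mM NaCl, 1 mM DTT, 0.01% BSA (final). RT 1 h; Kinase-Glo Plus luminescence.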

[19] = Validation screen for small molecules that induce DNA re-replication in SW480 colon adenocarcinoma cells (AID 504364)
Method in brief: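 SW480 cells seeded at 250 per well were exposed to compound or DMSO for 48 hr at 37 C, 5% CO2, then stained with Hoechst for 40 min. DNA content per nucleus was imaged (405 nm ex, 500-530 nm em).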

[20] = target: DNA dC->dU-editing enzyme APOBEC-3G (Homo sapiens) (UniProt Q9HC16); assay: qHTS for inhibitors of Vif-A3G interactions: Validation (AID 588379)
Sequence of DNA dC->dU-editing enzyme APOBEC-3G (Homo sapiens) (Q9HC16 whole entry, looked up): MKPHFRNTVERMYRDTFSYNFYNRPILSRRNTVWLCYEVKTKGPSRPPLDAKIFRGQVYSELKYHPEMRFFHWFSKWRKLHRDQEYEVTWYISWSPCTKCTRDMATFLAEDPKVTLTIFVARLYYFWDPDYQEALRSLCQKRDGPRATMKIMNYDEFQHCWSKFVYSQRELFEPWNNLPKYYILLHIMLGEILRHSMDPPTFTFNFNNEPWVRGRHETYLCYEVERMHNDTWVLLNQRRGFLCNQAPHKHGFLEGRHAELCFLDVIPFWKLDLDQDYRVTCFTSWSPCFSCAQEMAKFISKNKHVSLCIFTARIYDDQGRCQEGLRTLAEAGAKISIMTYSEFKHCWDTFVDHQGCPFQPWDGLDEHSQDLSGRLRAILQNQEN
Method in brief: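 HeLa cells stably expressing Vif and A3G-eYFP, 700 cells/well, incubated overnight at 37 deg C, then exposed to compound overnight at 37 deg C. Inhibition of Vif-mediated degradation read as increased yellow fluorescence (Ex 488/Em 500-530) by laser-scanning cytometry.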

[21] = target: Voltage-gated inwardly rectifying potassium channel KCNH2 (Homo sapiens) (UniProt Q12809); assay: qHTS Assay for Small Molecule Inhibitors of the Human hERG Channel Activity (AID 588834);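 also: top concentration of the series differs between compounds; lower thallium flux fluorescence means stronger hERG block; nearly all actives have a fitted effect of over 50% in size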
Sequence of Voltage-gated inwardly rectifying potassium channel KCNH2 (Homo sapiens) (Q12809 whole entry, looked up): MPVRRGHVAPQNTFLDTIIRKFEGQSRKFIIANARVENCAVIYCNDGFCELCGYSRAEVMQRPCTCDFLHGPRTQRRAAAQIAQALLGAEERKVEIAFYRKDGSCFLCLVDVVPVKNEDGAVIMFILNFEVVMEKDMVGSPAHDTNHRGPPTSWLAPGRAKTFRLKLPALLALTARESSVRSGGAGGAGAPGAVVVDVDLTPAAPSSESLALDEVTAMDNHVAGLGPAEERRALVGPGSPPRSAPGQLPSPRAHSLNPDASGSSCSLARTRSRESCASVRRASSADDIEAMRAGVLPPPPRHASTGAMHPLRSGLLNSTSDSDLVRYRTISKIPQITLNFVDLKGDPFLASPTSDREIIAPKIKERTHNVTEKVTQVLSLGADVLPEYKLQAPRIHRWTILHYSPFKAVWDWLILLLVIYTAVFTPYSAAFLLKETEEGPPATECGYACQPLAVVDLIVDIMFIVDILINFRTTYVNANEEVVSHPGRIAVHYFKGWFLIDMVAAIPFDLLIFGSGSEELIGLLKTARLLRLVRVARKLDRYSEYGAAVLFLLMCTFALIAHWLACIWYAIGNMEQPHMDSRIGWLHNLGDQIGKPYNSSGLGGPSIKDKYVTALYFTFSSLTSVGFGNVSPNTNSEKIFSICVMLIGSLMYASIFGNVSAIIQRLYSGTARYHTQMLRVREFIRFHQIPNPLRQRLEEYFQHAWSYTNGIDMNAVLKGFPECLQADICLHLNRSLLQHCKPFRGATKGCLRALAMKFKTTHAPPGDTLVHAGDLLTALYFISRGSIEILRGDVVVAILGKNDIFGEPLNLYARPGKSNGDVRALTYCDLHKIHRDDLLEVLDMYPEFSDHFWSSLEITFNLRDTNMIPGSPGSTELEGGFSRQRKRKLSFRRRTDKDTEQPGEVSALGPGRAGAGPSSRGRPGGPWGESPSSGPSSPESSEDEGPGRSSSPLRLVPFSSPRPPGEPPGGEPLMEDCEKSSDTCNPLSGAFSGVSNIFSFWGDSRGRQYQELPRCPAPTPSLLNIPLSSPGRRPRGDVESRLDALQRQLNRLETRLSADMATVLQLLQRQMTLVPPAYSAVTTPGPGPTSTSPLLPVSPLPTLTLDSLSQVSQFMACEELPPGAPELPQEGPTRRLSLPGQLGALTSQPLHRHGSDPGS
Method in brief: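 hERG-BacMam U2OS, 2000 cells/well; 0.7X FluxOR loading 1 hr RT dark; cpd ~10 min 37 °C; stim buffer; FDSS fluorescence 2 min @ 1 s; AC50 Hill fit.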

[22] = tested on: Zika virus NS2B-NS3 protease; assay: Primary screen GU AMC qHTS for Zika virus inhibitors (AID 1347154); also: nearly all actives have a fitted effect of over 70% in size
Method in brief: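 Unlinked Zika NS2B hydrophilic domain/NS3 protease domain noncovalent complex (25 nM final) in 10 mM Tris-HCl pH 8.0, 0.01% Tween 20, with AMC peptide substrate. Fluorescence (ex 340, em 450 nm) change over 15 min, room temperature; percent inhibition fitted to 4-parameter Hill equation.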

Measured: Potency

Cc1cccc(C)c1NC(=O)C[N+](C)(C)C
inactive: all assays above
